Test results published in PubChem BioAssay (NCATS).
Records with an inconclusive call do not appear. Activity calls are given as the source filed them. Calls follow the shape of the dose curve; as a rule, active = well fitted cell-killing curve with a large enough effect; inconclusive = small, poorly fitted or top-dose-only effect, or effect the other way; inactive = no such curve, though single readings can be large or run the other way.

assay: Quantitative High-Throughput drug screen in 47 multiple myeloma cell lines against the NCATS MIPE library collection: OCIMY7_PLB cell viability assay (AID 1918987); conditions: OCI-MY7 myeloma viability, CellTiter-Glo ATP, 48 h; viability (% of DMSO): at 45.8 µM (top of the series)
Method in brief: (§1)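 ATP-based luminescence (CellTiter-Glo, 5 min RT incubation) quantified surviving cells following two days' treatment with MIPE 4.0 agents at 37 °C, 5% CO2.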
Also: nearly all actives have a fitted effect of over 65% in size.
Potency is read from the fitted curve at half-maximal effect.

| Compound | Potency | viability (% of DMSO) |
| --- | --- | --- |
| CC[C@H](CC#N)OC(=O)N[C@@H](C)c1cccc(NC(=O)Nc2ccc(-c3cnco3)c(OC)c2)c1 | 3.72 µM (active) | – |
| Cc1ccccc1C(=O)c1ccc(Nc2ccc(Br)cc2N)cc1Cl | 11.8 µM (active) | – |
| COc1ccc(-c2ccc3ncc4c(c3c2)n(-c2ccc(N3CCNCC3)c(C(F)(F)F)c2)c(=O)n4C)cn1 | 0.0059 µM (active) | – |
| CCc1cccc(CC)c1NC(=O)N1Cc2[nH]nc(NC(=O)c3ccc(N4CCN(C)CC4)cc3)c2C1 | 10.5 µM (active) | – |
| Nc1ncnc2c1ncn2[C@@H]1O[C@H](CO)[C@@H](O)[C@@H]1O | – | 126% (active) |
| CC(C)(O)CC(=O)NCCn1ccc2ncnc(Nc3ccc(Oc4cccc(C(F)(F)F)c4)c(Cl)c3)c21 | 13.2 µM (active) | – |
| c1cc(OCCN2CCCCC2)cc(-c2n[nH]c3ccc(-c4ncn[nH]4)cc23)c1 | 5.26 µM (active) | – |
| CN[C@@H]1CN(c2ccc3c(=O)c(C(=O)O)cn(-c4nccs4)c3n2)C[C@@H]1OC | 5.75 µM (active) | – |
| CNc1nc(Nc2ccc(C(=O)N3CCOCC3)cc2OC)ncc1Cl | – | 112% (inactive) |
| O=[N+]([O-])c1ccc(Nc2ccccc2-c2ccccc2)c2nonc12 | 18.7 µM (active) | – |
| O=C(C=Cc1ccc(O)cc1)c1ccc(O)cc1O | 4.69 µM (active) | – |
| CO[C@H]1C=CO[C@@]2(C)Oc3c(C)c(O)c4c(O)c(c(C=NN5CCN(C)CC5)c(O)c4c3C2=O)NC(=O)C(C)=CC=C[C@H](C)[C@H](O)[C@@H](C)[C@@H](O)[C@@H](C)[C@H](OC(C)=O)[C@H]1C | – | 115% [at 15.3 µM] (inactive) |
| CNC(=O)[C@H](Cc1ccccc1)NC(=O)[C@H](CC(C)C)[C@H](CSc1cccs1)C(=O)NO | 14.8 µM (active) | – |
| O=C(O)Cc1cccc(OCCCN(Cc2cccc(C(F)(F)F)c2Cl)CC(c2ccccc2)c2ccccc2)c1 | 13.2 µM (active) | – |
| Nc1ccc(-c2ccc3ncc4ccc(=O)n(-c5cccc(C(F)(F)F)c5)c4c3c2)cn1 | 0.0209 µM (active) | – |
| FC(F)(F)c1ccc(C=Cc2nc(COc3ccc(CCCCn4ccnn4)cc3)co2)cc1 | 0.132 µM (active) | – |
| COc1cc([C@H]2Oc3cc([C@H]4Oc5cc(O)cc(O)c5C(=O)[C@H]4O)ccc3O[C@H]2CO)ccc1O | 8.33 µM (active) | – |
| CO[C@H]1O[C@@H]2O[C@@]3(C)CC[C@@H]4[C@@H](C)CC[C@@H]([C@H]1C)[C@@]24OO3 | 0.743 µM (active) | – |
| C[C@@H](N)c1ccc(C(=O)Nc2ccnc3[nH]ccc23)cc1 | 14.8 µM (active) | – |
| NC(=O)c1noc([C@H](CCCC2CCCCC2)CC(=O)NO)n1 | 3.32 µM (active) | – |

assay: Quantitative High-Throughput drug screen in 47 multiple myeloma cell lines against the NCATS MIPE library collection: OCIMY5_PLB cell viability assay (AID 1918988); conditions: OCI-MY5 myeloma viability, ATP luminescence, 48 h; series mostly up to 45.8 µM; viability, % of control: at the top concentration
Method in brief: as §1

| Compound | Potency |
| --- | --- |
| CC[C@H](CC#N)OC(=O)N[C@@H](C)c1cccc(NC(=O)Nc2ccc(-c3cnco3)c(OC)c2)c1 | 3.72 µM (active) |
| Cc1ccccc1C(=O)c1ccc(Nc2ccc(Br)cc2N)cc1Cl | 10.5 µM (active) |
| CCN1CCC(n2cc(CNc3cc(Cl)c4ncc(C#N)c(Nc5ccc(F)c(Cl)c5)c4c3)nn2)CC1 | 4.18 µM (active) |
| O=C1CN2Cc3c(ccc(Cl)c3Cl)N=C2N1 | 23.5 µM (active) |
| COc1ccc(-c2ccc3ncc4c(c3c2)n(-c2ccc(N3CCNCC3)c(C(F)(F)F)c2)c(=O)n4C)cn1 | 0.0469 µM (active) |
| CCc1cccc(CC)c1NC(=O)N1Cc2[nH]nc(NC(=O)c3ccc(N4CCN(C)CC4)cc3)c2C1 | 1.66 µM (active) |
| COc1cc(N2CCN(C)CC2)ccc1Nc1nc(N)c(C(=O)c2c(Cl)cccc2Cl)s1 | 18.7 µM (active) |
| Nc1ncnc2c1ncn2[C@@H]1O[C@H](CO)[C@@H](O)[C@@H]1O | 16.6 µM (active) |
| C#CCN(C)CC1=Cc2ccccc2Oc2ccccc21 | 20.9 µM (active) |
| CC(C)(O)CC(=O)NCCn1ccc2ncnc(Nc3ccc(Oc4cccc(C(F)(F)F)c4)c(Cl)c3)c21 | 1.18 µM (active) |
| CN[C@@H]1CN(c2ccc3c(=O)c(C(=O)O)cn(-c4nccs4)c3n2)C[C@@H]1OC | 12.9 µM (active) |
| CNc1nc(Nc2ccc(C(=O)N3CCOCC3)cc2OC)ncc1Cl | 14.8 µM (active) |
| O=C(C=Cc1ccc(O)cc1)c1ccc(O)cc1O | 14.8 µM (active) |
| CO[C@H]1C=CO[C@@]2(C)Oc3c(C)c(O)c4c(O)c(c(C=NN5CCN(C)CC5)c(O)c4c3C2=O)NC(=O)C(C)=CC=C[C@H](C)[C@H](O)[C@@H](C)[C@@H](O)[C@@H](C)[C@H](OC(C)=O)[C@H]1C | 0.598 µM (active) |
| Nc1ccc(-c2ccc3ncc4ccc(=O)n(-c5cccc(C(F)(F)F)c5)c4c3c2)cn1 | 0.0332 µM (active) |
| CCC[C@@H](NC(=O)[C@@H]1[C@H]2CCC[C@@H]2CN1C(=O)[C@@H](NC(=O)[C@@H](NC(=O)c1cnccn1)C1CCCCC1)C(C)(C)C)C(=O)C(=O)NC1CC1 | 16.6 µM (active) |
| FC(F)(F)c1ccc(C=Cc2nc(COc3ccc(CCCCn4ccnn4)cc3)co2)cc1 | 0.0166 µM (active) |
| CCOC(=O)c1c(CSc2ccccc2)n(C)c2cc(Br)c(O)c(CN(C)C)c12 | 16.6 µM (active) |
| COc1cc([C@H]2Oc3cc([C@H]4Oc5cc(O)cc(O)c5C(=O)[C@H]4O)ccc3O[C@H]2CO)ccc1O | 10.5 µM (active) |
| C[C@@H](N)c1ccc(C(=O)Nc2ccnc3[nH]ccc23)cc1 | 23.5 µM (active) |
| NC(=O)c1noc([C@H](CCCC2CCCCC2)CC(=O)NO)n1 | 16.6 µM (active) |
| Oc1ccc(C=Cc2cc(O)cc(O)c2)cc1 | 13.2 µM (active) |
